# Test results published in PubChem BioAssay (NCI).
# Compounds without any hit were thinned out: in the full panel of roughly 83,000, 20% have a hit.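 Single-concentration screen, 48 h exposure, 96-well plates. Endpoint: percent growth. Below 10 = active.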 Values without a mark were called inactive. The source made the active and inactive calls.
# Columns and labels:
# Test in all cases: NCI-60 one-dose screen, 48 h (100 = growth as untreated, 0 = no growth, -100 = all killed)
# [1] = system: NCI-H23 lung; conditions: 10 µM unless noted
# [2] = system: NCI-H226 lung; conditions: 10 µM unless noted
# [3] = system: NCI-H322M lung; conditions: 10 µM unless noted
# [4] = system: HOP-62 NSCLC; conditions: 10 µM unless noted
# [5] = system: NCI-H460 lung; conditions: 10 µM unless noted
# [6] = system: HOP-92 NSCLC
# [7] = system: NCI-H522 lung; conditions: 10 µM unless noted
# [8] = system: A549/ATCC NSCLC; conditions: 10 µM unless noted
# [9] = system: 786-0 renal; conditions: 10 µM unless noted
# [10] = system: COLO 205 colon; conditions: 10 µM unless noted
# [11] = system: DU-145 prostate; conditions: 10 µM unless noted
# [12] = system: K-562 leukemia; conditions: 10 µM unless noted
# [13] = system: MALME-3M melanoma; conditions: 10 µM unless noted
# [14] = system: MDA-MB-231 breast; conditions: 10 µM unless noted
# [15] = system: RXF 393 renal; conditions: 10 µM unless noted
# [16] = system: SF-268 CNS; conditions: 10 µM unless noted
# [17] = system: SF-295 CNS; conditions: 10 µM unless noted
# [18] = system: SF-539 CNS; conditions: 10 µM unless noted
# [19] = system: UACC-257 melanoma; conditions: 10 µM unless noted
# [20] = system: M14 melanoma; conditions: 10 µM unless noted
smiles,measurement,setting,value
Cc1c(N)nc([C@H](CC(N)=O)NC[C@H](N)C(N)=O)nc1C(=O)N[C@H](C(=O)N[C@H](C)[C@@H](O)[C@H](C)C(=O)N[C@H](C(=O)NCCc1nc(-c2nc(C(=O)NCCC[S+](C)C)cs2)cs1)[C@@H](C)O)C(OC1OC(CO)C(O)C(O)C1OC1OC(CO)C(O)C(OC(N)=O)C1O)c1cnc[nH]1 (stereo not given in full),growth,[1],37.9% [2.5 µM]
same,growth,[2],37.2% [2.5 µM]
same,growth,[3],97.1% [2.5 µM]
same,growth,[4],43.9% [2.5 µM]
same,growth,[5],23.1% [2.5 µM]
same,growth,[6]; 2.5 µM,-4.74% (active)
same,growth,[7],57.3% [2.5 µM]
same,growth,[8],52.9% [2.5 µM]
same,growth,[9],27.9% [2.5 µM]
same,growth,[10],87.7% [2.5 µM]
same,growth,[11],58.7% [2.5 µM]
same,growth,[12],65.8% [2.5 µM]
same,growth,[13],45.9% [2.5 µM]
same,growth,[14],99.2% [2.5 µM]
same,growth,[15],20.5% [2.5 µM]
same,growth,[16],61.6% [2.5 µM]
same,growth,[17],8.69% [2.5 µM] (active)
same,growth,[18],-48.7% [2.5 µM] (active)
same,growth,[19],31.9% [2.5 µM]
CCC1(O)CC(OC2CC(N(C)C)C(OC3CC4OC5CC(=O)C(C)OC5OC4C(C)O3)C(C)O2)c2c(cc3c(c2O)C(=O)c2c(O)ccc(O)c2C3=O)C1C(=O)OC (stereo not given),growth,[1],-52.5% (active)
same,growth,[2],-8.6% (active)
same,growth,[3],-32.4% (active)
same,growth,[4],-26% (active)
same,growth,[5],-26.3% (active)
same,growth,[7],-75.4% (active)
same,growth,[8],1.52% (active)
same,growth,[9],-35.6% (active)
same,growth,[10],-52.1% (active)
same,growth,[11],-12.7% (active)
same,growth,[12],-39.7% (active)
same,growth,[13],-95.3% (active)
same,growth,[14],-5.87% (active)
same,growth,[15],-1.64% (active)
same,growth,[16],-14.3% (active)
same,growth,[17],-32.7% (active)
same,growth,[18],-55.6% (active)
same,growth,[19],-3.52% (active)
same,growth,[20],-95% (active)
NCCc1ccc(OCc2ccccc2)c(OCc2ccccc2)c1,growth,[1],87.6%
same,growth,[2],103%
same,growth,[3],85.4%
same,growth,[4],87.3%
same,growth,[5],60.6%
same,growth,[6]; 10 µM,-2.74% (active)
same,growth,[9],84.2%
same,growth,[10],13.5%
same,growth,[11],97.3%
same,growth,[12],30.8%
same,growth,[13],106%
same,growth,[14],79.2%
same,growth,[15],62.2%
same,growth,[16],89.2%
same,growth,[17],97.1%
same,growth,[18],93.1%
same,growth,[20],102%
